According to paper PMC11024108:

What was measured:
Assay in all cases: cross-link between two proteins; cross-linking mass spectrometry
[1] = molecular target: Small ribosomal subunit protein eS4, X isoform (UniProt P62701)
[2] = molecular target: Small ribosomal subunit protein uS19 (UniProt P62841)
[3] = molecular target: Small ribosomal subunit protein uS4 (UniProt Q6ZWN5)
Syntaxin-1B = Syntaxin-1B (UniProt P61264)
Tubulin alpha-1C chain = Tubulin alpha-1C chain (UniProt Q9BQE3)
Tubulin beta-2A chain = Tubulin beta-2A chain (UniProt Q7TMM9)
[4] = molecular target: Ubiquitin-like FUBI-ribosomal protein eS30 fusion protein (UniProt P62861)
[5] = molecular target: Ubiquitin-ribosomal protein eS31 fusion protein (UniProt P62979)
[6] = molecular target: cAMP-dependent protein kinase catalytic subunit beta (UniProt P68181)
[7] = molecular target: cAMP-dependent protein kinase type II-beta regulatory subunit (UniProt P31324)
Sequence of cAMP-dependent protein kinase type II-beta regulatory subunit (P31324 whole entry): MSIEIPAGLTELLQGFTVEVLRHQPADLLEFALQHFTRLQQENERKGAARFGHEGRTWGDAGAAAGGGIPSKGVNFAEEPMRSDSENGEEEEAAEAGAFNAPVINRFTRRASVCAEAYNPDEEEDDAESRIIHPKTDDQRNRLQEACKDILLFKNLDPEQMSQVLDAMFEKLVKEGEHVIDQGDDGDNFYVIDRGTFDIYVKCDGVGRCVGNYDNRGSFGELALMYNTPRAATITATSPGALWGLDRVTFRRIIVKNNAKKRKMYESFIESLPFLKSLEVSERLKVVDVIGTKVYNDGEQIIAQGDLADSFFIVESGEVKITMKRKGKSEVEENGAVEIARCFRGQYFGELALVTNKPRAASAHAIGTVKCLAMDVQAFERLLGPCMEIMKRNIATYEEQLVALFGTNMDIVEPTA

Sequence of Syntaxin-1A, O35526 (O35526 whole entry): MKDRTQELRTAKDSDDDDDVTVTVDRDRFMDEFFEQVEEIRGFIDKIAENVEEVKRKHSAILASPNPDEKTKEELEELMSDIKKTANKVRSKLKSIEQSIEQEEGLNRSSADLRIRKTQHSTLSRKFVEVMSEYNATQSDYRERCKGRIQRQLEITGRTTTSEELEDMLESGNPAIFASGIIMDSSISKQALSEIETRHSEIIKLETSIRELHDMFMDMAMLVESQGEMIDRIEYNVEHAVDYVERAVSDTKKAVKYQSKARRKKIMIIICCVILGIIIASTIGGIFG
Sequence of Tubulin beta-2A chain (Q7TMM9 whole entry, the tested form may be a part): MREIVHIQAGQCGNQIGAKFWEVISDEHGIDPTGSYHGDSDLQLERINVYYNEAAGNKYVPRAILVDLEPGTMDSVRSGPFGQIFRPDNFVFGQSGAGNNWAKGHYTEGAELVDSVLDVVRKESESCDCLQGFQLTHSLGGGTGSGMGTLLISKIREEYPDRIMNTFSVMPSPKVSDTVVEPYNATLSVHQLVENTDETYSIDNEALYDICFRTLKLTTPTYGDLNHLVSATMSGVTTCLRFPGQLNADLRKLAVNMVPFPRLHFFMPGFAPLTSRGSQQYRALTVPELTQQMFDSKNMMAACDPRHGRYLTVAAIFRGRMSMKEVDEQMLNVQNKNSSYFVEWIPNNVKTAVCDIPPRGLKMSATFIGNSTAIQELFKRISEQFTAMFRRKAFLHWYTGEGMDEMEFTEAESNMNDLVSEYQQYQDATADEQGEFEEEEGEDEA
Sequence of Tubulin alpha-1A chain, P68369 (P68369 whole entry): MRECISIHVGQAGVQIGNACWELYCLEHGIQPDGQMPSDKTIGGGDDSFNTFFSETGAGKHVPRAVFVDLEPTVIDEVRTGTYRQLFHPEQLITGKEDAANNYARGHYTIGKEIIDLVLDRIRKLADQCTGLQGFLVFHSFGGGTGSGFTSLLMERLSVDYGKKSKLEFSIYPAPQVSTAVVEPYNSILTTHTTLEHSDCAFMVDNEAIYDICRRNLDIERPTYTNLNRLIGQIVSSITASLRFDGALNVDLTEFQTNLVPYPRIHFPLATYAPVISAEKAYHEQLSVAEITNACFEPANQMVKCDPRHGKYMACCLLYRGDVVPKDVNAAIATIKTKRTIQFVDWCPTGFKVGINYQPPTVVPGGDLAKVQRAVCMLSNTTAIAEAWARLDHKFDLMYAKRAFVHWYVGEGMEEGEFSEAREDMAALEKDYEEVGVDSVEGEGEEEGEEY
Sequence of Syntaxin-1B (P61264 whole entry): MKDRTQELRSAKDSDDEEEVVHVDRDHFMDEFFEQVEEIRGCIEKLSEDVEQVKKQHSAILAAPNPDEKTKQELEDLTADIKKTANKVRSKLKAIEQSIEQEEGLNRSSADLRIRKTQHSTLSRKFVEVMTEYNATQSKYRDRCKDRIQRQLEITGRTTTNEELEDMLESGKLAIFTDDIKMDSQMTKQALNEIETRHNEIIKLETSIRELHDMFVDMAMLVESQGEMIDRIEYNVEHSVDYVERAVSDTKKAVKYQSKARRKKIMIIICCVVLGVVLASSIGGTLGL
Sequence of cAMP-dependent protein kinase type II-alpha regulatory subunit, P12367 (P12367 whole entry): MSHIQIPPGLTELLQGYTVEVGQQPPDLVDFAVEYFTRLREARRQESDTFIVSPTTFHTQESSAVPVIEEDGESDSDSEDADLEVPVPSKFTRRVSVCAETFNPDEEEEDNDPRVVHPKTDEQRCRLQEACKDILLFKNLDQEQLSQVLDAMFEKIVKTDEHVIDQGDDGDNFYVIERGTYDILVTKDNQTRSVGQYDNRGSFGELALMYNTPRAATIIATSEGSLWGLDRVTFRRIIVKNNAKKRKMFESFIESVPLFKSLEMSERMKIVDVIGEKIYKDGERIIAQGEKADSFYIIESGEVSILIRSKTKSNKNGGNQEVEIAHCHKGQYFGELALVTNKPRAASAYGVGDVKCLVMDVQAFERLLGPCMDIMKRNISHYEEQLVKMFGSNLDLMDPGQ

## Small ribosomal subunit protein uS4, P46781
[1]
  listed as a hit: yes

## Small ribosomal subunit protein uS13, P62269
[2]
  listed as a hit: yes

## Small ribosomal subunit protein eS4, P62702
[3]
  listed as a hit: yes

## Small ribosomal subunit protein uS5, P25444
[3]
  listed as a hit: yes

## Syntaxin-1A, O35526
Syntaxin-1B
  listed as a hit: yes

## L-lactate dehydrogenase A chain, P00338
Tubulin alpha-1C chain
  listed as a hit: yes

## Tubulin alpha-1A chain, P68369
Tubulin beta-2A chain
  listed as a hit: yes

## Small ribosomal subunit protein uS3, P23396
[4]
  listed as a hit: yes

## Small ribosomal subunit protein uS15, P62277
[5]
  listed as a hit: yes

## Small ribosomal subunit protein eS7, P62081
[5]
  listed as a hit: yes

## cAMP-dependent protein kinase catalytic subunit alpha, P05132
[6]
  listed as a hit: yes

## cAMP-dependent protein kinase type II-alpha regulatory subunit, P12367
[7]
  listed as a hit: yes
